# Results reported in PubChem BioAssay.
# Values joined by “and” are separate entries in the source; they are usually repeats but may differ in a detail not shown here. Equal values may be shown once. Active and inactive are the calls of the source. Cut-off read from the data, not from the text of the source, unless noted: active = inhibition above about 80%; inactive = the rest.
# Tests used:
# [1] = galactose survival enhancers in mitochondrial complex I cybrids – cell-based, galactose medium, ATP luminescence, primary screen (AID 1645843;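 active = z-score of at least 1.8 in each of two replicates, scored against plate mean and spread of sample wells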;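 note: positive z means more ATP and so rescue of galactose-driven cybrid death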); details: complex I mutant cybrid cells, 72 h, stronger effect = higher value
# [2] = growth inhibition, single agent or in combination, cell-based, chromothripsis tumors, cisplatin or BGB combos (AID 1671449); details: LFS_MB_P medulloblastoma cells;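 note: cells exposed for 96 hours; 0% = vehicle DMSO and 100% = killing by high DMSO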
# [3] = growth inhibition, single agent and combos, cell-based, chromothripsis tumors, cisplatin or BGB combos (AID 1671450); details: HDN33 neuroblastoma cells, stronger effect = higher value;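 note: cells exposed to compound for four days; 0% = vehicle DMSO and 100% = cell killing by high DMSO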
# [4] = growth inhibition, single agents and combos, ICB984, cell-based, cisplatin or BGB combos, synergistic combos for chromothripsis tumors (AID 1671451; call rule not given here;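 note: cells exposed for 96 hours before readout; 0% = vehicle DMSO and 100% = killing by high DMSO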); details: ICB984 medulloblastoma cells, drug combinations, stronger effect = higher value
# [5] = growth inhibition, single agents and combos, LFS_MB_1R, cell-based, cisplatin or BGB combos, synergistic combos for chromothripsis tumors (AID 1671452); details: LFS_MB_1R medulloblastoma cells, stronger effect = higher value;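 note: cells exposed for 96 hours before readout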
# [6] = growth inhibition, single agents and combos, HTB85, cell-based, BGB or cisplatin IC20 combos, synergistic combos for chromothripsis tumors (AID 1671453); details: HTB85 osteosarcoma cells, drug combinations, stronger effect = higher value;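 note: cells exposed for 96 hours before readout; 0% = vehicle DMSO and 100% = high DMSO killing control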
# [7] = growth inhibition, single agents and combos, CRL2098, cell-based, BGB or cisplatin IC20 combos, synergistic combos for chromothripsis tumors (AID 1671454); details: CRL2098 osteosarcoma cells, drug combinations, stronger effect = higher value;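 note: cells exposed for 96 h before readout; 0% = vehicle DMSO and 100% = killing by high DMSO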
# [8] = growth inhibition, single agents and combos, HD-MB03, cell-based, BGB or cisplatin IC20 combos, synergistic combos for chromothripsis tumors (AID 1671455; in the data active = inhibition above about 83%;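 note: 0% = vehicle DMSO and 100% = high DMSO as cytotoxic control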); details: HD-MB03 medulloblastoma cells, stronger effect = higher value
# [9] = growth inhibition, single agents and combos, UWB1.289, cell-based, BGB or cisplatin combos, synergistic combos for chromothripsis tumors (AID 1671456); details: UWB1.289 ovarian carcinoma cells, stronger effect = higher value;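 note: cells exposed to compound for four days; 0% = vehicle DMSO and 100% = killing by high DMSO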
# [10] = growth inhibition, single agents and combos, LFS_MB_2R, cell-based, cisplatin combos, synergistic combos for chromothripsis tumors (AID 1671457); details: LFS_MB_2R medulloblastoma cells, stronger effect = higher value;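 note: cells exposed to compound for four days before readout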
# [11] = growth inhibition, MDA-MB-436, cell-based, BGB or cisplatin combos, synergistic combos for chromothripsis tumors (AID 1671458; call rule not given here;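 note: cells exposed for 96 hours; 0% = vehicle DMSO and 100% = killing by high DMSO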); details: MDA-MB-436 breast carcinoma growth inhibition, drug combinations, stronger effect = higher value
# [12] = UWB1.289_BRCA1 ovarian cancer growth, cell-based, BGB or cisplatin combinations (AID 1671459); details: UWB1.289 BRCA1 ovarian carcinoma, drug combinations, stronger effect = higher value
# [13] = drug combination toxicity in non-malignant astrocytes – cell-based, BGB or cisplatin IC20 combos, cytotoxicity control for chromothriptic childhood tumor combination screen (AID 1671460); details: Human astrocytes, viability inhibition, drug combinations, at 0.5 µM, stronger effect = higher value;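 note: cells exposed to compounds for 96 hours before viability readout; 0% = vehicle and 100% = killing control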
# [14] = BT084 cell growth, single and combined drugs, ICGC_MB145, cisplatin and BGB IC40 combos (AID 1671461); details: BT084 medulloblastoma cells, drug combinations, stronger effect = higher value;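 note: cells exposed to drugs for 96 hours; 0% = vehicle DMSO and 100% = high DMSO full killing control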
# [15] = RCMB18 cell growth, single agent and combined, cisplatin and BGB IC40 combos (AID 1671462); details: RCMB18 medulloblastoma cells, stronger effect = higher value;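 note: cells exposed to compound for four days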
# [16] = CRL1545 cell growth, single agent and combined, cisplatin and BGB IC20 combos (AID 1671464); details: CRL1545 osteosarcoma cells, stronger effect = higher value;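 note: cells exposed to compound for 96 hours before readout; 0% = vehicle DMSO and 100% = high DMSO killing control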
# [17] = measured here: combination with BGB IC40, at 0.05 µM
# [18] = measured here: with BGB IC20 combination, at 0.5 µM
# [19] = measured here: with cisplatin IC20 combination, at 0.5 µM
# [20] = measured here: combination with cisplatin, at 0.5 µM
# [21] = measured here: combination with cisplatin, at 5 µM
smiles,measurement,setting,value
CCn1ncc2[nH]c(-c3c(OC)ccc4ccccc34)nc21,z-score,[1],0.04 (inactive)
Cc1cc(NC(=O)Cn2ccc(-c3ccncc3)n2)n(-c2ccccn2)n1,z-score,[1],0.42 (inactive)
CC(=CC(=O)OCCCCCCCCC(=O)O)CC1OCC(CC2OC2C(C)C(C)O)C(O)C1O (stereo not given),inhibition,"[2]; at 0.5 µM, stronger effect = higher value",-17% (inactive) and -23.9% (inactive)
same,inhibition,"[2]; measured here: combination with BGB IC20, at 0.005 µM",-2.94% and -18.6%
same,inhibition,"[2]; measured here: combination with BGB IC40, at 0.005 µM",-25.4% and -12.1%
same,inhibition,[2]; [17],-14.3% and -15.6%
same,inhibition,"[2]; measured here: combination with cisplatin, at 0.5 µM, stronger effect = higher value",-17.5% and -24.1%
same,inhibition,"[2]; measured here: combination with cisplatin, at 5 µM, stronger effect = higher value",-33.1% and 1.08%
same,inhibition,"[3]; BGB combo, at 5 µM",-14.8% and -17.7%
same,inhibition,[3]; at 0.5 µM,-9.45% (inactive) and -27.8% (inactive)
same,inhibition,"[3]; cisplatin combo, at 5 µM",6.33% and -11.4%
same,inhibition,[3]; [18],-8.51% and -26.5%
same,inhibition,[3]; [19],-15.9% and -22.8%
same,inhibition,"[3]; single agent, at 5 µM",-7.18% and -31.8%
same,inhibition,"[4]; BGB IC20 combo, at 0.005 µM",-1.97% and -19.7%
same,inhibition,"[4]; BGB IC40 combo, at 0.005 µM",-39% and 3.24%
same,inhibition,"[4]; BGB IC40 combo, at 0.05 µM",-33.4% and -9.88%
same,inhibition,[4]; at 0.5 µM,-17% (inactive) and -12.7% (inactive)
same,inhibition,"[4]; cisplatin combo, at 0.05 µM",-38.6% and -12.9%
same,inhibition,"[4]; cisplatin combo, at 0.5 µM",-14.9% and -15.5%
same,inhibition,"[4]; cisplatin combo, at 5 µM",-35% and -37.3%
same,inhibition,"[4]; measured here: 5 uM single agent, at 5 µM",-25.3% and -26.1%
same,inhibition,[5]; at 0.5 µM,-33.1% (inactive) and -17.5% (inactive)
same,inhibition,[5]; [17],-28.7% and -19%
same,inhibition,[5]; [20],-76% and -15.9%
same,inhibition,[5]; [21],-33.5% and -12.5%
same,inhibition,[6]; at 0.5 µM,-4.51% (inactive) and -3.63% (inactive)
same,inhibition,"[6]; measured here: with BGB IC20, at 0.5 µM",-6.68% and -16.9%
same,inhibition,"[6]; measured here: with BGB IC20, at 5 µM",0.575% and -34.3%
same,inhibition,"[6]; measured here: with cisplatin IC20, at 0.5 µM",-18.6% and 8%
same,inhibition,"[6]; measured here: with cisplatin IC20, at 5 µM",-13.7% and -38.9%
same,inhibition,"[6]; single agent, at 5 µM",1.75% and -9.62%
same,inhibition,[7]; at 0.5 µM,-26.3% (inactive) and -42.8% (inactive)
same,inhibition,"[7]; measured here: combination with BGB at IC20, at 0.5 µM",-3.72% and -29.5%
same,inhibition,"[7]; measured here: combination with cisplatin at IC20, at 0.5 µM",-3.83% and -44%
same,inhibition,[8]; at 0.5 µM,-5.45% (inactive) and -14.3% (inactive)
same,inhibition,"[8]; measured here: combo with BGB at IC20, at 0.5 µM",-13% and -2.83%
same,inhibition,"[8]; measured here: combo with cisplatin at IC20, at 0.5 µM",-4.76% and -27.9%
same,inhibition,[9]; at 0.5 µM,-10.9% (inactive) and -9.1% (inactive)
same,inhibition,"[9]; measured here: inhibition with BGB combination, at 0.05 µM",-7.06% and -24.4%
same,inhibition,"[9]; measured here: inhibition with cisplatin combination, at 0.05 µM",-16.6% and -1.73%
same,inhibition,[10]; at 0.5 µM,-29.1% (inactive) and -8.5% (inactive)
same,inhibition,[10]; [20],-31.2% and -4.9%
same,inhibition,[10]; [21],-23.6% and -39.7%
same,inhibition,[11]; at 0.5 µM,-14.5% (inactive) and -24.2% (inactive)
same,inhibition,"[11]; measured here: BGB combination, at 0.5 µM",-14.9% and -16%
same,inhibition,"[11]; measured here: BGB combination, at 5 µM",-17.5% and -14.8%
same,inhibition,"[11]; measured here: cisplatin combination, at 0.5 µM",-18.1% and -43.4%
same,inhibition,"[11]; measured here: cisplatin combination, at 5 µM",-22.7% and -18.3%
same,inhibition,"[12]; BGB combination, concentration series, at 5 µM",0.308% and -20.1%
same,inhibition,[12]; at 0.5 µM,-2.59% (inactive) and -13% (inactive)
same,inhibition,"[12]; cisplatin combination, concentration series, at 5 µM",9.16% and -8.98%
same,inhibition,[13],9.62% (inactive) and -5.3% (inactive)
same,inhibition,[13]; measured here: combo with BGB IC20,10.3% and 3.21%
same,inhibition,[13]; measured here: combo with cisplatin IC20,3.29% and -21.1%
same,inhibition,[14]; at 0.5 µM,-23.1% (inactive) and -16.1% (inactive)
same,inhibition,"[14]; cisplatin combination, at 0.5 µM",-23.9% and -16.7%
same,inhibition,"[14]; cisplatin combination, at 5 µM",-18.9% and -3.71%
same,inhibition,"[14]; measured here: BGB IC40 combination 0.05 uM, at 0.05 µM",-21.3% and 12.3%
same,inhibition,"[14]; single agent, at 5 µM",-11.4% and -22.4%
same,inhibition,[15]; at 0.5 µM,-6.07% (inactive) and -7.9% (inactive)
same,inhibition,"[15]; cisplatin combo, at 5 µM",-30.1% and -5.18%
same,inhibition,"[15]; measured here: BGB IC40 combination, at 0.05 µM",6.38% and -10.7%
same,inhibition,[15]; [20],18.9% and -20.9%
same,inhibition,"[15]; single agent, at 5 µM",-45.8% and -19.9%
same,inhibition,[16]; at 0.5 µM,-2.77% (inactive) and -21.4% (inactive)
same,inhibition,[16]; [18],-13.1% and -9.57%
same,inhibition,[16]; [19],2.38% and -30.2%
same,inhibition,"[16]; single agent, at 0.05 µM",22.2% and -47.2%
same,inhibition,"[16]; single agent, at 5 µM",3.87% and -28.5%
